Source: PubChem (The Scripps Research Institute Molecular Screening Center)
MOR-DOR ag – OPRM1-OPRD1 heterodimerization agonism; P35372+P41143; cells, luminescence; activation, % at 9.3 µM; hit rate 0.3% among 340,000; in the data active = activation above about 18%;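 also: 0% = vehicle-treated cells and 100% = reference agonist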
HTR5A ag ctr – HTR5A agonism, opioid heterodimer counter-screen. hit rate 0.61% among 340,000. HTR5A agonist assay, luminescence, cell-based. AID 504692. activation, % at 9.3 µM; in the data active = activation mostly above about 9.5%, no sharp cut-off; inactive = mostly below about 7.6%;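 also: 0% = cells with vehicle only and 100% = reference agonist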
Target sequence (P47898 whole entry, looked up): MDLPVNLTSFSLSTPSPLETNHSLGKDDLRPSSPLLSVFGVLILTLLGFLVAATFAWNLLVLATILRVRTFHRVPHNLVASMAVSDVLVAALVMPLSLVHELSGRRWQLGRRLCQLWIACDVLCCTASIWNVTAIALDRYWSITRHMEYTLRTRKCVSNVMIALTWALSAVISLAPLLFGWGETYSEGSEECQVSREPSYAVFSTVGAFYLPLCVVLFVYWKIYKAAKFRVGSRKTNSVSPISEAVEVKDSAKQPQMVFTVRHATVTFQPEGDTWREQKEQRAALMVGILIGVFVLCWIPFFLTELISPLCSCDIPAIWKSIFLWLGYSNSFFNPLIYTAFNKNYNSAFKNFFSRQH
HTR5A inv ag – HTR5A inverse agonism, opioid heterodimer counter-screen; HTR5A cell line, luminescence; P47898; hit rate 0.083% among 340,000; inhibition, % at 9.3 µM; in the data active = inhibition mostly above about 23%, no sharp cut-off; inactive = mostly below about 18%;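 also: 0% = cells with DMSO and 100% = no-cell wells with DMSO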
MOR-DOR inv ag – inverse agonists of human mu-delta opioid receptor heterodimerization; P35372+P41143; cell-based MOR-DOR heterodimer luminescence, inverse agonism; inhibition, % at 9.3 µM; hit rate 0.21% among 340,000; in the data active = inhibition above about 22%, passing the limit was not always enough;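 also: 0% = cells with DMSO and 100% = wells without cells with DMSO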
OPRM1-D1 inv cf – OPRM1-OPRD1 heterodimer inverse agonism, confirmation. shares compounds with MOR-DOR inv ag. cells expressing OPRM1/OPRD1 heterodimer, luminescence. inhibition, % at 9.3 µM. hit rate 20% among 580; in the data active = inhibition above about 32%;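 also: 0% = cells with DMSO and 100% = wells lacking cells with DMSO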
HTR5A inv ctr2 – HTR5A inverse agonism, opioid heterodimer counter-screen | shares compounds with MOR-DOR inv ag | HTR5A-expressing cells, luminescence | inhibition, % at 9.3 µM | 580 tested, under 10 active; call rule not given here;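 also: 0% = cells with DMSO and 100% = no-cell wells with DMSO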
* marks the source's active call; other numbers are inactive results; i = inactive; x = no result given. Most compounds without a hit are left out; they make up all but 1.1% or so of the library.

SMILES	MOR-DOR ag	HTR5A ag ctr	HTR5A inv ag	MOR-DOR inv ag	OPRM1-D1 inv cf	HTR5A inv ctr2
Cc1ccc(NC(=O)CNCc2ccccc2)c(Br)c1	4	0	0	-17	x	x
Cc1ccccc1N=C1C(=O)Nc2ccccc21	-11	-2	6	56*	-128	5
Cc1ccc(SCC(=O)OCC(=O)N(CC(C)C)C2CCS(=O)(=O)C2)cc1C (stereo not given)	-4	1	-2	24*	-24	-28
Cc1ccc(/C=C/c2nnc(-c3cccs3)o2)cc1	5	-6	13	-33	x	x
Cn1c(NNC(=O)c2cccc3ccccc23)cc(=O)n(C)c1=O	-4	8	-8	23*	-36	4
COC(=O)/C(C#N)=C/c1c(N2CCN(Cc3ccc4c(c3)OCO4)CC2)nc2c(C)cccn2c1=O	-2	-3	30	9	x	x
Cc1ccc(Cn2ccsc2=NC(=O)COC(=O)c2ccc(NC(=O)CC#N)cc2)cc1	-3	1	-9	12	x	x
O=C(NNc1ccc(O)cc1)c1ccc(Br)cc1	-10	1	24	66*	62*	20
NC(=O)c1cc(S(=O)(=O)N2CCOCC2)ccc1Sc1ccccc1N	-2	0	-2	10	x	x
CC12CCC(C(S(=O)(=O)Nc3ccccc3)C1=O)C2(C)C (stereo not given)	-1	0	-1	3	x	x
C[C@H](CO)N1C[C@H](C)[C@@H](CN(C)C(=O)Nc2ccc(C(F)(F)F)cc2)Oc2c(NS(=O)(=O)c3cn(C)cn3)cccc2C1=O	0	2	-1	-1	x	x
CC(=O)c1cccc2c(O)c(C3=Nc4ccccc4C3=O)[nH]c12	-7	2	14	36*	-428	-11
O=C1/C(=C/c2cccs2)SC(=S)N1CCC(=O)N1CCCCC1CCO (stereo not given)	0	0	-3	1	x	x
COc1ccc(Nc2nnc(SCC(=O)Nc3ccc4[nH]c(=O)[nH]c4c3)s2)cc1	2	0	0	-9	x	x
CC(=O)N1CCN(c2nnc(-c3ccc(C)cc3)c3ccccc23)CC1	-1	1	-2	6	x	x
Cc1ccc(NNC(=O)c2c(C)noc2C)cc1Cl	-8	0	3	41*	23	-1
CC(C)(C)c1ccc(S(=O)(=O)/N=C2\C=C(NS(=O)(=O)c3ccccc3)C(=O)c3ccccc32)cc1	-6	-6	14	32*	-25	-79
CCCc1ccc(C(=O)NNc2ccc(F)cc2)cc1	-9	2	10	44*	29	6
Cc1ccc(N=C2C(=O)Nc3ccccc32)cc1C	-8	-2	22	43*	i	-26
Fc1ccc(NC(=S)Nc2nccs2)cc1	-6	-3	11	29*	-8	9
O=C(COC(=O)C1CCN(S(=O)(=O)c2cccs2)CC1)c1cc2ccccc2o1	-10	-6	10	58*	-254	-19
O=C(O)c1ccccc1C(=O)NNc1ccc(Cl)cc1	-7	0	-10	39*	9	-10
Cc1ccc(S(=O)(=O)/N=C2\C=C(NS(=O)(=O)c3ccccc3)C(=O)c3ccccc32)c(C)c1	-6	-6	22	30*	-7	-6
O=C1Nc2ccccc2C1=O	-10	-2	-4	55*	33*	11
Cc1cccc(NCc2ccc(N(C)C)cc2)n1	-3	-4	-7	14	x	x
SMILES	MOR-DOR ag	HTR5A ag ctr	HTR5A inv ag	MOR-DOR inv ag	OPRM1-D1 inv cf	HTR5A inv ctr2
CCCCC(=O)NC(=S)NNC(=O)CCc1ccccc1	-8	-8	25	39*	16	5
Cc1ccc(NC(=O)CCCC(=O)O)c(-c2nc3ccccc3[nH]c2=O)c1	-3	2	-8	16	x	x
CN(c1ccccc1)S(=O)(=O)c1cc(C(=O)NCCCn2ccnc2)ccc1Cl	-4	-4	-13	18	x	x
COc1ccc(S(=O)(=O)Nc2c(C)n(C)n(-c3ccccc3)c2=O)c(Cl)c1Cl	-6	-2	6	31*	-180	1
O=C(CN1C(=O)C2C3C=CC(C3)C2C1=O)OCC(=O)c1ccc([N+](=O)[O-])cc1 (stereo not given)	-3	-2	7	15	x	x
CCOc1ccc(N=C2C(=O)N(CN3CCOCC3)c3ccccc32)cc1	-16	-5	16	67*	49*	-9
CC1NC(=S)N(Cc2ccccc2)C1=O (stereo not given)	-6	4	-1	33*	-81	-34
CC(C)N(Cc1ccccc1)C(=O)CN1C(=O)NC2(CCCC2)C1=O	-3	2	-4	11	x	x
COc1ccc(CC(=O)Nc2ccc(-c3cn4cccc(C)c4n3)cc2)cc1OC	3	-2	-31	-15	x	x
CSC1=C(C#N)C(c2ccccc2C)C(C#N)=C(N)N1 (stereo not given)	-8	-2	7	38*	29	-1
Nc1ccc2c(c1)CC(=O)c1ccccc1S2	-8	1	-8	45*	i	6
Cc1c(OC(C)C(=O)NCc2ccccn2)ccc2c3c(c(=O)oc12)CCCC3 (stereo not given)	-4	-3	-5	20	x	x
CCCCC(=O)Nc1ccc(NCc2ccc(C)s2)cc1	2	4	-16	-9	x	x
Cc1ccc(NC(=O)CN2C(=O)NC3(CCCc4ccccc43)C2=O)c(C)c1 (stereo not given)	-1	-2	5	4	x	x
CC1=C(C)C(=O)C(N2CCOCC2)=CC1=O	-7	4	-10	47*	-20	-259
CC(C)NC(=O)CN1C(=O)C(=O)c2ccccc21	-9	-3	8	47*	-58	-163
O=C1Nc2ccccc2C1=NN1CCCCCC1	-7	-5	20	38*	26	-2
Cc1ccc(N(CC(=O)Nc2c(C)n(C)n(-c3ccccc3)c2=O)S(C)(=O)=O)c(C)c1	0	2	5	0	x	x
O=C(Cn1cnc([N+](=O)[O-])c1)c1ccc(Cl)cc1	-2	-2	-10	11	x	x
C[C@H](NC(=O)COc1ccccc1)C(=O)OCC(=O)c1cc2ccccc2o1	-15	-8	33*	80*	-154	12
CC(NC(=O)c1ccc2ccccc2n1)c1ccccc1 (stereo not given)	0	5	-53	-2	x	x
CCCc1nc(SCC(=O)Nc2nnc(CC)s2)c2c(=O)n(C)c(=O)n(C)c2n1	-4	1	-1	12	x	x
CCOc1ccc(NC(=S)NC(=O)c2c(Cl)cnn2CC)c([N+](=O)[O-])c1	-1	-7	18	4	x	x
O=C(NCc1ccccc1)c1nc(S(=O)(=O)Cc2ccccc2)ncc1Cl	-6	-8	25	35*	8	4
O=c1[nH]nc(SC2CCCCC2)c(=O)[nH]1	-2	1	-4	7	x	x
SMILES	MOR-DOR ag	HTR5A ag ctr	HTR5A inv ag	MOR-DOR inv ag	OPRM1-D1 inv cf	HTR5A inv ctr2
C=CCn1c(=O)c2c(nc3n2CC(C)CN3c2cccc(OC)c2)n(C)c1=O (stereo not given)	-6	-10	29	36*	6	29
COC(=O)[C@H](Cc1ccccc1)[C@@H](C)OS(N)(=O)=O	-4	3	-10	20	x	x
Cc1ccc(N=C2C(=O)Nc3ccccc32)c(C)c1	-10	-3	13	54*	21	2
CC1CCN(c2ccc(/C=C(\C#N)c3nn(-c4ccccc4)c(N)c3C#N)cc2[N+](=O)[O-])CC1	-5	0	-3	21	x	x
Cc1cc(O)c(/C=N/Nc2cccc(Cl)c2)c(=O)o1	-4	1	-3	19	x	x
O=C1C(=O)N(CNc2cccnc2)c2ccccc21	-10	0	9	51*	14	6
